PubChem BioAssay (Tox21)
Results filed as inconclusive are left out. Activity calls are given as the source filed them. Unless noted, the call rests on the fitted dose curve.

Legend:
[1] = Nuclear factor erythroid 2-related factor 2/antioxidant responsive element (Nrf2/ARE) small molecule agonists: qHTS cell viability counter screen in human keratinocytes (AID 1919968; active means well fitted cell-killing curve with a large enough effect in the repeat runs; further: nearly all actives have a fitted effect of over 55% in size)
Outline: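 CellTiter-Fluor fluorescence, read 1 h after reagent, gave viability in the same wells as the ARE-luciferase assay. KeratinoSens cells (1,500/well) had 23 h compound exposure at 37 C/5% CO2 following 5 h plating.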

[2] = Nuclear factor erythroid 2-related factor 2/antioxidant responsive element (Nrf2/ARE) small molecule agonists: luciferase reporter gene qHTS assay in human keratinocytes (AID 1919969); further: nearly all actives have a fitted effect of over 35% in size; further: potency means the concentration at half of the fitted maximal effect
[3] = target: Gonadotropin-releasing hormone receptor (Homo sapiens) (UniProt P30968); experiment: Human gonadotropin-releasing hormone receptor (GnRHR) small molecule agonists, calcium flux assay in GnRHR-HEK293 cells (AID 1920063); further: nearly all actives have a fitted effect of over 35% in size
Gonadotropin-releasing hormone receptor (Homo sapiens), sequence (P30968 whole entry, looked up): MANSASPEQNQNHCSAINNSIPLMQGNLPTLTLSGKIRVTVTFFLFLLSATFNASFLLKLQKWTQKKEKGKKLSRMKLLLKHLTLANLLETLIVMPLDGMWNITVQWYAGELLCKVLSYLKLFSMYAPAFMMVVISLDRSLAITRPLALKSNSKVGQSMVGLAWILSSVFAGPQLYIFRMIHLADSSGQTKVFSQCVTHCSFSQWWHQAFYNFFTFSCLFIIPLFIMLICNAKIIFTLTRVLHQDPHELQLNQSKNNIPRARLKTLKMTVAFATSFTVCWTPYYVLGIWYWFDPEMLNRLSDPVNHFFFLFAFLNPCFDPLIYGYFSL
Outline: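 Agonist mode: compounds at 15 concentrations, in triplicate, went onto calcium dye-loaded GnRHR-HEK293 cells. Intracellular calcium was then followed as 480/540 nm fluorescence at 1 s intervals over 3 min.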

[4] = G protein-coupled receptor (GPCR) small molecule agonists, calcium flux assay: HEK293 wild type cell line counter screen (AID 1920065)
Outline: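 Calcium flux counter screen: compound added in agonist mode at 15 concentrations in triplicate to dye-loaded parental HEK293 cells. Fluorescence (480/540) read kinetically for 3 min; ATP served as positive control.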

[5] = p53 small molecule agonists, cell-based qHTS assay with human liver microsomes (AID 1963577);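 further: p53 response element beta-lactamase reporter cells with liver microsomes plus NADPH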
Outline: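 With metabolic activation: human liver microsomes (0.5 mg/mL final) plus NADPH (0.5 mg/mL final) added alongside compounds to p53RE-bla cells; 16 h 37 C exposure; beta-lactamase read by LiveBLAzer fluorescence.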

[6] = p53 small molecule agonists, cell-based qHTS assay with rat liver microsomes (AID 1963578)
Outline: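 Metabolic activation by rat liver microsomes and NADPH, each 0.5 mg/mL final, added right after compounds to p53RE-bla reporter cells (4,000/well, plated 5 h earlier). 16 h at 37 C, then LiveBLAzer substrate for 2 h at room temperature in the dark; fluorescence read-out.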

[7] = p53 small molecule agonists, cell-based qHTS assay with human liver microsomes: qHTS cell viability counter screen (AID 1963579); further: nearly all actives have a fitted effect of over 45% in size
Outline: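 Metabolic activation used human liver microsomes and NADPH, both 0.5 mg/mL final, over 16 hours at 37 C on p53RE-bla cells (4,000/well). Cytotoxicity measured by CellTiter-Glo luminescence, 30 min at room temperature.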

[8] = p53 small molecule agonists, cell-based qHTS assay with rat liver microsomes: qHTS cell viability counter screen (AID 1963580); further: nearly all actives have a fitted effect of over 45% in size
Outline: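 After the beta-lactamase ratio was read, CellTiter-Glo was added to the same wells and luminescence measured at 30 min; cells had been treated 16 h at 37 C with compounds, rat liver microsomes and NADPH (0.5 mg/mL final each).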

[9] = p53 small molecule agonists, cell-based qHTS assay: qHTS cell viability counter screen (AID 1963581); further: nearly all actives have a fitted effect of over 45% in size
Outline: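 Counter screen read by CellTiter-Glo luminescence (ATP content, 30 min at room temperature), run in the same wells as the beta-lactamase reporter read. HCT-116 p53RE-bla cells saw compounds for 16 h at 37 C.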

[10] = p53 small molecule agonists, cell-based qHTS assay (AID 1963582; active means well fitted activation curve with a large enough effect in the signal ratio in the repeat runs, not every such curve was filed as active; the % refers to the signal ratio)
Outline: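 Read-out is beta-lactamase FRET fluorescence after 2 h at room temperature with LiveBLAzer B/G substrate. p53 response element-bla cells were treated 16 h at 37 C with compounds in DMSO, added 5 h after seeding.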

[11] = target: 5-hydroxytryptamine receptor 2A (Homo sapiens) (UniProt P28223); experiment: 5-hydroxytryptamine receptor 2A (HTR2A) small molecule agonists, cell-based qHTS assay (AID 1963587); further: nearly all actives have a fitted effect of over 30% in size; further: potency means the concentration at half of the fitted maximal effect
5-hydroxytryptamine receptor 2A (Homo sapiens), sequence (P28223 whole entry, looked up): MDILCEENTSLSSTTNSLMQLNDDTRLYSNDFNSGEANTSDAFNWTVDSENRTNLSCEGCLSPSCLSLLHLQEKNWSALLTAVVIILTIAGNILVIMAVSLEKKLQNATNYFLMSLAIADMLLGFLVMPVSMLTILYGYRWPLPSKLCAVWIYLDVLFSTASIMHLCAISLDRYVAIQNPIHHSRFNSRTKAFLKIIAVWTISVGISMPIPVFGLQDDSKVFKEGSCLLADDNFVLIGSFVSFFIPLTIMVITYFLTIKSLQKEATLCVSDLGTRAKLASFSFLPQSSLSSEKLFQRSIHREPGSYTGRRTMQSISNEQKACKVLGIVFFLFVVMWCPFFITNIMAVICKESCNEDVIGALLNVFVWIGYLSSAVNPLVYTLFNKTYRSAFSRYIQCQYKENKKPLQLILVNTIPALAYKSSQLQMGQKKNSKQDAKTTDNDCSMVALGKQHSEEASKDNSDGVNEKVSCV
Outline: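 CHO cells stably expressing human HTR2A, plated 18 h, loaded with calcium dye 1 h at 37 C. Agonist mode: compounds added and intracellular calcium fluorescence recorded kinetically for 2 min at 1 sec intervals.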

[12] = target: Muscarinic acetylcholine receptor M1 (Homo sapiens) (UniProt P11229); experiment: Cholinergic receptor muscarinic 1 (CHRM1) small molecule antagonists, cell-based qHTS assay (AID 1963588); further: nearly all actives have a fitted effect of over 40% in size
Muscarinic acetylcholine receptor M1 (Homo sapiens), sequence (P11229 whole entry, looked up): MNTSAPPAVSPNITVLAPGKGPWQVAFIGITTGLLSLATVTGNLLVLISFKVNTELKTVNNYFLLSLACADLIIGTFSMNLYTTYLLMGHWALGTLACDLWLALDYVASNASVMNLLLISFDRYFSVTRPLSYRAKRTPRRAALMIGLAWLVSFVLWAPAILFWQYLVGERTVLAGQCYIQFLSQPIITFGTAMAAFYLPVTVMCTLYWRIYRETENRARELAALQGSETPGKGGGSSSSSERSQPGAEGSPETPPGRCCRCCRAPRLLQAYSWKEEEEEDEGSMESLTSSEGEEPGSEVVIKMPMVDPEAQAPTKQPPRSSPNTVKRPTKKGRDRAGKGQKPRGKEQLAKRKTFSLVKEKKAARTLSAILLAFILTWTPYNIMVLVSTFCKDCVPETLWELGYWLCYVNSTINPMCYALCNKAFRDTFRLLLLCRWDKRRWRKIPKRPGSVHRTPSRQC
Outline: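 Compounds were tested at 15 concentrations in three independent runs. Dye-loaded CHRM1-CHO cells were exposed 5 min at room temperature before stimulation by acetylcholine added at 50nM. Intracellular calcium was read kinetically on FDSS for 3 min.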

[13] = target: Muscarinic acetylcholine receptor M1 (Homo sapiens) (UniProt P11229); experiment: Cholinergic receptor muscarinic 1 (CHRM1) small molecule agonists, cell-based qHTS assay (AID 1963589); further: nearly all actives have a fitted effect of over 35% in size
Outline: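 Agonist-mode calcium-flux screen: compounds at 15 concentrations, three independent runs, were pin-transferred onto dye-loaded human CHRM1-CHO cells. Fluorescence was then recorded kinetically every second over minutes.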

[14] = cAMP Responsive Elements (CRE) small molecule agonists, cell-based qHTS assay (AID 1963590)
Outline: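 Agonist mode: compound added to CRE-bla HEK 293T cells (2,000/well, 18 h after plating) for 3 h at 37 C/5% CO2. Reporter activity detected via FRET beta-lactamase substrate, 2 h room-temperature loading.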

[15] = cAMP Responsive Elements (CRE) small molecule antagonists, cell-based qHTS assay (AID 1963591; active means well fitted inhibition curve with a large enough effect in the signal ratio in the repeat runs, not every such curve was filed as active; the % refers to the signal ratio)
Outline: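 Antagonist mode: compounds are added alongside the adenylyl cyclase activator NKH477 (0.25 uM final) to CRE-bla HEK293T cells for 3 h. LiveBLAzer FRET substrate, 2 h at room temperature, reports bla expression.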

[16] = target: Beta-2 adrenergic receptor (Homo sapiens) (UniProt P07550); experiment: Adrenergic beta2 receptor (ADRB2) small molecule antagonists, cell-based qHTS assay (AID 1963592); further: series mostly up to about 92 µM; nearly all actives have a fitted effect of over 50% in size
Beta-2 adrenergic receptor (Homo sapiens), sequence (P07550 whole entry, looked up): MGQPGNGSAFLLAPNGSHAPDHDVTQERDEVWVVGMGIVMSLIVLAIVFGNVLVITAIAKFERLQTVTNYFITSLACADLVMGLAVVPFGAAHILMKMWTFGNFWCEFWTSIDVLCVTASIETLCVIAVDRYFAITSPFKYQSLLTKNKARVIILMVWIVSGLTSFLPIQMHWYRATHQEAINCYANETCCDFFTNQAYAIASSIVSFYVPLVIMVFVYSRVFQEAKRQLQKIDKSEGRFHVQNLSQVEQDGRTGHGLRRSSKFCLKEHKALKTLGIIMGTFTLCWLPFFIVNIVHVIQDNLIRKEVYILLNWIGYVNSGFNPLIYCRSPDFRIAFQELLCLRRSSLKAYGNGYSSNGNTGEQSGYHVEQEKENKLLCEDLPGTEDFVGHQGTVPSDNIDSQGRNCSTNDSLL
Outline: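 Assay format: CHO-ADRB2 cells, 18-20hr seeding at 37C/5% CO2, then compound plus 1nM isoproterenol agonist mix for 0.5hr RT. Homogeneous time-resolved fluorescence cAMP detection after 1hr, expressed as 665/615 nm ratio.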

[17] = target: Beta-2 adrenergic receptor (Homo sapiens) (UniProt P07550); experiment: Adrenergic beta2 receptor (ADRB2) small molecule agonists, cell-based qHTS assay (AID 1963593);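 further: CHO cells stably overexpressing human ADRB2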
Outline: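 CHO cells stably over-expressing ADRB2 were plated overnight at 37C, then dosed with compounds plus a stimulation mix containing 100uM IBMX and 25uM Ro-20-1724 for 0.5hr at room temperature. cAMP was measured by HTRF competition, 1hr.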

[18] = target: D(2) dopamine receptor (Homo sapiens) (UniProt P14416); experiment: Dopamine D2 receptor (DRD2) small molecule agonists, cell-based qHTS assay (AID 1963594); further: nearly all actives have a fitted effect of over 35% in size
D(2) dopamine receptor (Homo sapiens), sequence (P14416 whole entry, looked up): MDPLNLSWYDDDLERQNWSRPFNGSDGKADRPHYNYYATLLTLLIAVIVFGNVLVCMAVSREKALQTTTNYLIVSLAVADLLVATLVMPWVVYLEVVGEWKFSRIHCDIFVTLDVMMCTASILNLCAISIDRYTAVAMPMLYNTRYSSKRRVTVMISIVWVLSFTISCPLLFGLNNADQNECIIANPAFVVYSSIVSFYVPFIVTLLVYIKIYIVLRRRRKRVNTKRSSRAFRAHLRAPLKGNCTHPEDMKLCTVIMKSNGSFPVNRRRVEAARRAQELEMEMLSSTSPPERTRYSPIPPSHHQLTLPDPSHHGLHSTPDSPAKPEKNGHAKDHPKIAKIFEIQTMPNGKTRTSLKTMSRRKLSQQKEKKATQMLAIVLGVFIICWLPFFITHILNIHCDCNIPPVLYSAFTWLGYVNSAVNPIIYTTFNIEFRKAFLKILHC
Outline: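 HEK293 cells stably expressing human DRD2, pre-treated with PDE inhibitor Ro20-1724 (0.1 mM final) and compound 10 min at room temperature, then stimulated with NKH477 (200nM […]) for 30 min. cAMP read by HTRF (665/620 nm).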

[19] = target: D(2) dopamine receptor (Homo sapiens) (UniProt P14416); experiment: Dopamine D2 receptor (DRD2) small molecule antagonists, cell-based qHTS assay (AID 1963595; active means well fitted inhibition curve with a large enough effect in the signal ratio in the repeat runs, with a control signal flat; the % refers to the signal ratio)
Outline: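 DRD2-HEK293; 0.1 mM Ro20-1724; cpd 10 min RT; NKH477 200 nM + quinpirole 12 nM, 30 min RT; HTRF cAMP (cAMP-d2/anti-cAMP cryptate), 665/620 nm ratio after 1 h.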

[20] = target: 5-hydroxytryptamine receptor 2A (Homo sapiens) (UniProt P28223); experiment: 5-hydroxytryptamine receptor 2A (HTR2A) small molecule antagonists, cell-based qHTS assay (AID 1963586); further: nearly all actives have a fitted effect of over 45% in size
Outline: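 CHO cells stably expressing human HTR2A were plated for 18 h at 37 C, then loaded with calcium dye for 1 h. Compounds were preincubated 5 min at room temperature before DOI (4 nM solution) was added. Kinetic fluorescence was read for 3 min.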
On the % scale 0 is the no-effect control and ±100 the full control effect.

CCOC(CN1CCN(CC(C)C(=O)c2ccccc2)CC1)c1ccccc1 (configuration not stated)
inactive: activity change, negative = cytotoxicity [1] -17.1% [at 19 µM] | activity, positive = activation [2] 6.71% [at 19 µM] | activity change [3] -0.217% [at 11.8 µM, stronger effect = higher value] | activation [4] 1.41% [at 11.8 µM] | activation [5] -8.35% [at 13.5 µM] | activation [6] 1.1% [at 13.6 µM] | activity change, negative = cytotoxicity [7] 24.1% [at 13.5 µM] | activity change, negative = cytotoxicity [8] 0.0683% [at 13.5 µM] | activity change, negative = cytotoxicity [9] 9.5% [at 13.5 µM] | activation [10] -3.89% [at 13.5 µM] | activation [11] -20.7% [at 15.9 µM] | activity, negative = inhibition [12] -8.62% [at 12.6 µM] | activation [13] -0.405% [at 15.8 µM] | activation [14] -1.09% [at 19 µM] | activity change, negative = inhibition [15] 10.1% [at 18.9 µM] | activity change, negative = inhibition [16] 4.02% [at 19 µM] | Potency [17] | activation [18] -24.3% [at 19 µM] | activity change, negative = inhibition [19] 9.08% [at 18.9 µM]

C=C[Si](C)(C)O[Si](C)(C)C=C
inactive: Potency [1] | Potency [2] | Potency [3] | outcome [4] | Potency [5] | Potency [6] | Potency [7] | Potency [8] | Potency [9] | Potency [10] | Potency [11] | Potency [12] | Potency [13] | Potency [14] | Potency [15] | Potency [16] | Potency [18] | Potency [19]

CO[Si](CCCNc1ccccc1)(OC)OC
inactive: Potency [1] | Potency [2] | Potency [3] | outcome [4] | Potency [5] | Potency [6] | Potency [7] | Potency [8] | Potency [9] | Potency [11] | Potency [12] | Potency [13] | Potency [14] | Potency [15] | Potency [16] | Potency [18] | Potency [19]

Cc1cc(NS(=O)(=O)c2ccc(N)cc2)nc(C)n1
inactive: Potency [1] | Potency [2] | Potency [3] | outcome [4] | Potency [5] | Potency [6] | Potency [7] | Potency [8] | Potency [9] | Potency [11] | Potency [12] | Potency [13] | Potency [14] | Potency [15] | Potency [17] | Potency [18] | Potency [19]

CN(C)CCc1c[nH]c2ccc(CS(=O)(=O)N3CCCC3)cc12
inactive: Potency [1] | Potency [2] | Potency [3] | outcome [4] | Potency [5] | Potency [6] | Potency [7] | Potency [8] | Potency [9] | Potency [10] | Potency [12] | Potency [13] | Potency [14] | Potency [15] | Potency [16] | Potency [17] | Potency [18] | Potency [19]
active: Potency [11] 10.7 µM

CCCCCCCCCCC(=O)O
inactive: Potency [1] | Potency [2] | Potency [3] | outcome [4] | Potency [5] | Potency [6] | Potency [7] | Potency [8] | Potency [9] | Potency [20] | Potency [11] | Potency [12] | Potency [13] | Potency [15] | Potency [16] | Potency [17] | Potency [18] | Potency [19]

C[C@@H]1[C@H](O)[C@@H](C)/C=C/C=C\C=C\C=C\C=C\C=C\C=C\[C@H](O[C@@H]2O[C@H](C)[C@@H](O)[C@H](N)[C@@H]2O)C[C@@H]2O[C@](O)(C[C@@H](O)C[C@@H](O)[C@H](O)CC[C@@H](O)C[C@@H](O)CC(=O)O[C@H]1C)C[C@H](O)[C@H]2C(=O)O (stereo in doubt)
inactive: Potency [1] | Potency [3] | outcome [4] | Potency [5] | Potency [6] | Potency [7] | Potency [8] | Potency [9] | Potency [10] | Potency [16] | Potency [17] | Potency [18] | Potency [19]
active: Potency [2] 68.6 µM
